SMN2 splice enh – increases expression of the SMN2 splice variant; AID 1458; 2.8% of 210,000 active; HEK293 SMN2-luciferase splicing reporter, luminescence, 30-36 h; Potency, µM (top dose mostly 46.1 µM), for the others: top-dose activity change, positive = activation, actives largely listed as activators; further: % of control where 0% means no effect; nearly all actives have a fitted effect of over 55% in size
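HEK293 cells carry an SMN2 minigene-luciferase reporter in which exon 7 inclusion puts luciferase in frame. Cells were seeded at 2000 cells/well, attached for 10-12 hours, then exposed to compounds for 30-36 hours at 37C before ONE-Glo luminescence.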
Rab9 prom act – activators of Rab9 promoter. Huh7 Rab9 promoter-luciferase reporter, luminescence, 24 h. Potency, µM (highest dose often 9.22 µM), for inactives: top-dose activation, negative = inhibition, hits mostly activators. 2.8% of 320,000 active; further: % of control where 0% means no effect; nearly all actives have a fitted effect of over 60% in size
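Luminescence read-out: Huh7 cells stably expressing Rab9-luciferase, treated 24 h with compound at 37 °C, then lysed with luciferase reagent for 10 min at ambient before reading.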
FLuc counter – firefly luciferase modulation, counter-screen for miR-21 project | P08659 | purified FLuc, Km substrates, luminescence inhibition | Potency, µM (series often up to 57.5 µM), for inactives: at the top dose activity change, negative = inhibition, usual class: inhibitors | 6.9% of 360,000 active | AID 588342;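 further: plate controls were vehicle for no effect and reference inhibitor for full effect; nearly all actives have a fitted effect of over 55% in size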
Target sequence (P08659 whole entry, looked up): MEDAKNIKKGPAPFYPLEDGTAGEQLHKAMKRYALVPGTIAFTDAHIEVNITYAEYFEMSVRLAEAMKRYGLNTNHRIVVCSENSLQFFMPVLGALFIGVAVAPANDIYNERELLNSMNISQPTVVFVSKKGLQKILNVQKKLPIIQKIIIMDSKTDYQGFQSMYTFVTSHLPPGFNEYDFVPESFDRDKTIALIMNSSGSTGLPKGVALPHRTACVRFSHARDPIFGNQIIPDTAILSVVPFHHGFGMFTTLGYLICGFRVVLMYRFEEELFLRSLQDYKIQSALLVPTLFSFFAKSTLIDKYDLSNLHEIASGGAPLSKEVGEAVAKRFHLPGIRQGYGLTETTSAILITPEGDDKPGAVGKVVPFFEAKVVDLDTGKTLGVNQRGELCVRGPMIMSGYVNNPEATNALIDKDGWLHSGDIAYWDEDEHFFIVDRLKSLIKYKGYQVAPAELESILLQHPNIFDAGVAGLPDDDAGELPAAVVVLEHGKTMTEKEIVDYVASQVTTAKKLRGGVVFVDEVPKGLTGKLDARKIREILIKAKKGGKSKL
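Biochemical qHTS of compounds, final roughly 60 µM downward over six points, against 10 nM purified firefly luciferase using Km concentrations of substrates (10 uM D-luciferin, 10 uM ATP) in Tris acetate pH 7.5 buffer; luminescence output.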
NPC1 prom act – activators of NPC1 promoter; 2.4% of 320,000 active; Potency, µM (highest dose often 9.22 µM), for inactives: at the top dose activation, hits mostly activators; Huh7 NPC1 promoter luciferase reporter, 24 h; further: % of control where 0% means no effect; nearly all actives have a fitted effect of over 60% in size
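Huh7 reporter cells (NPC1 promoter driving luciferase) are dosed with compound for 24 h at 37 °C, 5% CO2; luciferase detection reagent is then added and luminescence measured after 10 min at ambient temperature.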
ELG1 genotoxic – inducers of genotoxicity in HEK293T ELG1-luciferase cells; HEK293T ELG1-luciferase reporter, luminescence, 16 h; Potency, µM (titrated, usually from 46 µM), inactives show at the top dose activity change, positive = activation, hits mostly activators; 1.3% of 330,000 active; AID 504466; further: % of control where 0% means no effect; nearly all actives have a fitted effect of over 60% in size
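Quantitative HTS format in 1536-well plates. HEK293T ELG1-luciferase reporter cells receive test compound and are incubated 16 hr at 37 °C, 5% CO2; ONE-Glo added, 30 min room temperature, then luminescence read.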
KinaseGlo FLuc – counter-screen: inhibitors of Kinase-Glo firefly luciferase; Q27757; Kinase-Glo luciferase, ATP luminescence, 8 min; 0.28% of 200,000 active; AID 1379; Potency, µM (titrated, usually from 38.3 µM), for inactives: top-dose activity change, negative = inhibition, actives largely listed as inhibitors; further: on the % scale 0 is the no-effect control and ±100 the full control effect; nearly all actives have a fitted effect of over 60% in size
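Inhibition of Kinase-Glo luciferase light generation was assessed at 10 uM ATP in pH 7.2 imidazole buffer, with luminescence measured after eight minutes at ambient temperature.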
* = called active by the depositor; u = inconclusive; x = no result shown; [ ] = remark or other dose. Most compounds without a hit are left out; they make up all but 7.5% or so of the library. The call rests on the fitted dose curve; in most records, active means well fitted curve in the direction sought with a large enough effect; inconclusive means small, poorly fitted or top-dose-only effect, or another doubt; inactive means no such curve, though single readings can be large; an effect the other way counts as inactive or inconclusive. Potency means the concentration at half of the fitted maximal effect.

SMILES	SMN2 splice enh	Rab9 prom act	FLuc counter	NPC1 prom act	ELG1 genotoxic	KinaseGlo FLuc
Cc1ccc(C(=O)/C=C/C(=O)O)cc1	-23%	1%	u	4%	0%	2%
Cc1ccc(-c2nc3cc(N)ccc3o2)cc1	0.71µM*	0.45µM*	0.6µM*	0.45µM*	0.33µM*	-10%
COc1cccc(N=Nc2ccc3ccccc3c2O)c1	x	4µM*	0.34µM*	u	u	x
O=C(/C=C/c1cccs1)NC1CC1	2%	18%	-18%	7%	4%	-4%
COc1ccc(CCN(C)C(=O)CCc2nnc(-c3ccccc3)o2)cc1OC	x	3.2µM*	19µM*	4.5µM*	u	-2%
CC1=NN(C(N)=S)C(=O)C1N=Nc1cccc2ccccc12 (stereo unspecified)	u	u	17µM*	u	u	-3%
Cn1/c(=N/NC(=O)c2ccccc2F)sc2ccccc21	u	2.8µM*	15µM*	u	u	0%
CC(=O)c1cccc(-c2csc(N3CCC(C(N)=O)CC3)n2)c1	x	0.4µM*	17µM*	1.3µM*	14%	x
COc1cccc(-c2cc(C(=O)NCc3ccc(F)cc3)no2)c1	-3%	x	-12%	x	x	x
CC(=O)c1nnn(-c2ccc(F)cc2F)c1C	x	3%	0%	-1%	0%	x
CC(C)(C)NC(=O)CSc1nccn1Cc1ccccc1	-13%	14%	-2%	2%	1%	3%
CCOC(=O)c1ccc(NC(=O)CSc2nc3ccccc3c(=O)n2CCC(=O)NC2CCCCC2)cc1	x	x	-2%	x	x	x
COc1cc(N=Nc2ccccc2C(=O)O)ccc1O	x	-10%	u	0%	1%	x
COc1cccc(OCCSc2nnc3sc4ccccc4n23)c1	u	10%	19µM*	16%	u	-3%
CCCCCCCCCC(=O)N/N=C/c1ccc(C)s1	x	3%	6%	0%	u	-5%
O=C(CCSCCc1ccccn1)Nc1ccc(Cl)cc1	x	x	-12%	x	x	x
Cc1ccc(NC(=O)NCCN2CCCCC2)cc1C	x	0%	2%	-6%	0%	x
CCCCCCC[C@@H](C/C=C/CCC(=O)N(C)C/C(=C/Cl)C/C(=C\C(=O)N1CC(OC)=CC1=O)OC)OC	x	x	x	x	2.1µM*	x
COc1cc(C(=O)N2CCN(C(=O)COc3ccc4ccccc4c3)CC2)cc(OC)c1OC	-8%	1%	11µM*	8%	2%	-1%
NC(=O)CSc1nc2sc(-c3ccccc3)cc2c(=O)n1N	9%	24%	u	15%	13%	-5%
O=C1NN(c2ccc(Br)cc2)C(=O)/C1=C\c1ccc(O)cc1O	x	4%	u	7%	-3%	x
c1ccc(CSc2nnc(-c3ccco3)o2)cc1	x	u	17µM*	u	u	x
COc1ccc(-n2nnc(C(=O)Nc3ccccc3F)c2N)cc1	7.1µM*	x	2.4µM*	x	x	x
COc1cc(Br)c(/C=C(\C#N)c2nc3ccccc3[nH]2)cc1OC	28%	x	8.5µM*	x	x	x
COc1ccc(C(=O)NC(C)c2ccc(-n3ccnc3)cc2)cc1S(=O)(=O)N1CCOCC1 (stereo unspecified)	x	-5%	3%	0%	0%	x
SMILES	SMN2 splice enh	Rab9 prom act	FLuc counter	NPC1 prom act	ELG1 genotoxic	KinaseGlo FLuc
Oc1ccccc1/C=N/N1CCN(c2ccccn2)CC1	x	2.8µM*	13µM*	u	u	x
Cc1ccc(N2CCN(c3c(CN4CCCC4)c(=O)oc4ccccc34)CC2)c(C)c1	5%	x	-1%	x	x	x
COc1cc(NC(=O)c2nccnc2N)cc(C(=O)Nc2cccc(C(F)(F)F)c2)c1	x	-6%	11µM*	-3%	6%	x
N=c1oc2ccccc2cc1C(=O)NC1CCCCCC1	x	-46%	4.8µM*	u	u	x
Cc1cc2cc(CCNC(=O)c3cccs3)c(=O)[nH]c2cc1C	13µM*	3.2µM*	13µM*	2.8µM*	u	0%
O=C(O)/C=C\C(=O)Nc1ncn[nH]1	3%[9.22 µM]	x	x	x	x	-2%[7.66 µM]
COc1ccc(C(=O)Nc2nnc(SCC(=O)NCc3ccco3)s2)c(OC)c1	x	0.32µM*	0.67µM*	0.28µM*	0.52µM*	x
O=C(Nc1cccc(Br)c1)c1ccc2nc(N3C(=O)CCC3=O)sc2c1	-15%	18%	17µM*	15%	-1%	-2%
O=C(Cn1cc(S(=O)(=O)N2CCN(c3ccccc3F)CC2)c2ccccc2c1=O)Nc1cccc(C(F)(F)F)c1	-2%	x	5%	x	x	x
Cc1ccc(S(=O)(=O)N2C[C@@H]3[C@H]4CC[C@H](C4)[C@@H]3[C@@H](C)[C@H]2c2ccn(Cc3ccccc3)c2)cc1	x	x	x	x	-6%	x
COc1cccc(/C=C2\Oc3cc(OCC(=O)N4Cc5ccccc5C[C@H]4C(=O)O)ccc3C2=O)c1	x	-1%	3µM*	0%	0%	x
Brc1ccc(Cn2c(-c3ccc(Br)o3)nc3ccccc32)o1	19%	11%	19µM*	13%	5%	0%
Cc1cc(-c2ccc(N=Nc3c(S(=O)(=O)O)cc4cc(S(=O)(=O)O)cc(N)c4c3O)c(C)c2)ccc1N=Nc1c(S(=O)(=O)O)cc2cc(S(=O)(=O)O)cc(N)c2c1O	x	-12%	21µM*	-13%	-44%	x
Cc1ccc2cccc(S(=O)(=O)Nc3ccc4c(c3)OCO4)c2n1	7.1µM*	-3%	2%	-2%	5%	0%
Oc1ccccc1-c1nnc(-c2ccc(C(F)(F)F)cc2)o1	4%	6%	u	7%	u	-7%
CCOc1ccc(N2CC(C(=O)NCCc3ccc(S(N)(=O)=O)cc3)CC2=O)cc1 (stereo unspecified)	x	2%	2%	2%	0%	x
CC(C)NC(=O)c1ccc2c3n(nc2c1)-c1ccc(Cl)cc1CO3	x	1.4µM*	1.9µM*	1.3µM*	u	x
COCCCN(C(=O)c1ccccc1)c1nc(-c2ccc(OC)cc2)cs1	x	5%	-8%	2%	-5%	x
O=C1CSC(=S)N1/N=C/C=C/c1ccccc1	1%	-1%	u	0%	-2%	-1%
CCC1CCC(C(=O)NC(C(=O)NCCN(CC(C)C)CC(C)C)C(C)C)CC1 (stereo unspecified)	-1%	x	2%	x	x	x
CCOC(=O)c1[nH]c(C)c(C(=O)O)c1C	-9%	-4%	0%	0%	-4%	2%
CCn1cc(CNCc2cn(C)nc2-c2ccc(C3CCCCC3)cc2)cn1	x	-2%	15µM*	-2%	0%	x
COc1cccc(-c2cc(C(=O)Nc3cccc(O)c3)no2)c1	8%	u	0.43µM*	u	u	-17%
Cc1c(O)ccc(C(=O)CN2CCN(c3ccc(F)cc3)CC2)c1O	x	-2%	-1%	1%	-1%	x
O=C(COC(=O)c1ccccc1Br)NCC1CCCCC1	x	x	x	x	12%	x
NC(=O)C1CCN(c2nc(-c3ccc4ccccc4c3)cs2)CC1	x	u	12µM*	2µM*	6%	x
Cc1ccc(-n2c(C)cc(/C=c3/sc4nc5ccccc5n4c3=O)c2C)cc1	-79%	-28%	1.2µM*	-22%	-1%	-5%

Compound activity (PubChem BioAssay)
